Laboratory results as given in PubChem BioAssay AID1159580 (chemical genetic matrix, 2015).
“And” between values parts separate entries of the source, which are not always exact repeats. Identical values can stand only once. About 2,000 (36%) of roughly 5,500 compounds were called active. Roughly 18% stayed inconclusive and do not appear here. Rule as the data show it: active = normalized growth mostly below about 0.91 (no sharp cut-off); inconclusive = no clear call, values can overlap the other calls; inactive = mostly above about 0.92. The list shows a part of the results. Some structures have more than one record in an assay (separate samples or runs), and their calls can disagree.

Test: chemical genetic growth profiling, strain panel (AID 1159580);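 also: tested at 20 µM; growth read once vehicle control cultures reached saturation at 30 °C; 1 = growth at the plate median or of vehicle wells; lower values mean less growth of the strain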
Conditions: growth OD

Measured: normalized growth

CCn1cc(C(=O)O)c(=O)c2ccc(C)nc21
0.945 (inactive) and 0.927 (active): S. cerevisiae deletion strains, locus YPL241C, strain CIN2, stronger effect = lower value
inactive: S. cerevisiae deletion strains, locus YKL009W, strain mrt4, stronger effect = lower value 0.91 | S. cerevisiae deletion strains, locus YKL068W, stronger effect = lower value 0.942 | S. cerevisiae deletion strains, locus YKL085W, strain MDH1 (second series), stronger effect = lower value 0.938 | S. cerevisiae deletion strains, locus YKL085W, strain MDH1, stronger effect = lower value 0.938 | S. cerevisiae deletion strains, locus YKL160W, strain elf1, stronger effect = lower value 0.976 | S. cerevisiae deletion strains, locus YKL190W, strain CNB1, stronger effect = lower value 0.933 | S. cerevisiae deletion strains, locus YKR026C, strain gcn3, stronger effect = lower value 0.965 | S. cerevisiae deletion strains, locus YLL001W, strain dnm1, stronger effect = lower value 0.946 | S. cerevisiae deletion strains, locus YLL026W, stronger effect = lower value 0.94 | S. cerevisiae deletion strains, locus YLL041C, strain sdh2, stronger effect = lower value 0.931 | S. cerevisiae deletion strains, locus YLR027C, strain aat2, stronger effect = lower value 0.942 | S. cerevisiae deletion strains, locus YLR058C, strain SHM2, stronger effect = lower value 0.921 | S. cerevisiae deletion strains, locus YLR102C, strain apc9, stronger effect = lower value 0.933 | S. cerevisiae deletion strains, locus YLR113W, strain HOG1, stronger effect = lower value 0.94 | S. cerevisiae deletion strains, locus YLR221C, strain rsa3, stronger effect = lower value 0.943 | S. cerevisiae deletion strains, locus YLR258W, strain gsy2, stronger effect = lower value 0.939 | S. cerevisiae deletion strains, locus YLR320W, strain mms22, stronger effect = lower value 0.976 | S. cerevisiae deletion strains, locus YLR330W, strain CHS5, stronger effect = lower value 0.949 | S. cerevisiae deletion strains, locus YLR342W, strain FKS1 (second series), stronger effect = lower value 0.958 | S. cerevisiae deletion strains, locus YLR342W, strain FKS1, stronger effect = lower value 0.912 | S. cerevisiae deletion strains, locus YLR357W, strain rsc2, stronger effect = lower value 1.09 | S. cerevisiae deletion strains, locus YLR370C, strain arc18, stronger effect = lower value 0.943 | S. cerevisiae deletion strains, locus YLR371W, strain rom2, stronger effect = lower value 0.941 | S. cerevisiae deletion strains, locus YLR384C, strain iki3, stronger effect = lower value 0.926 | S. cerevisiae deletion strains, locus YLR418C, strain cdc73, stronger effect = lower value 0.852 | S. cerevisiae deletion strains, locus YML120C, strain ndi1, stronger effect = lower value 0.954 | S. cerevisiae deletion strains, locus YMR058W, strain fet3, stronger effect = lower value 0.943 | S. cerevisiae deletion strains, locus YMR078C, strain ctf18, stronger effect = lower value 0.927 | S. cerevisiae deletion strains, locus YMR125W, strain sto1, stronger effect = lower value 1.02 | S. cerevisiae deletion strains, locus YMR129W, stronger effect = lower value 0.941 | S. cerevisiae deletion strains, locus YMR205C, strain PFK2, stronger effect = lower value 0.986 | S. cerevisiae deletion strains, locus YMR223W, strain ubp8, stronger effect = lower value 0.947 | S. cerevisiae deletion strains, locus YMR263W, strain SAP30, stronger effect = lower value 0.97 | S. cerevisiae deletion strains, locus YMR307W, strain GAS1, stronger effect = lower value 0.756 | S. cerevisiae deletion strains, locus YNL067W, strain RPL9B, stronger effect = lower value 0.949 | S. cerevisiae deletion strains, locus YNL071W, strain lat1, stronger effect = lower value 0.925 | S. cerevisiae deletion strains, locus YNL128W, strain TEP1, stronger effect = lower value 0.941 | S. cerevisiae deletion strains, locus YNL153C, strain GIM3, stronger effect = lower value 0.971 and 1.01 | S. cerevisiae deletion strains, locus YNL175C, strain NOP13, stronger effect = lower value 0.944 | S. cerevisiae deletion strains, locus YNL183C, strain NPR1, stronger effect = lower value 0.911 | S. cerevisiae deletion strains, locus YNL197C, strain WHI3, stronger effect = lower value 0.939 | S. cerevisiae deletion strains, locus YNL209W, strain ssb2, stronger effect = lower value 0.929 | S. cerevisiae deletion strains, locus YNL224C, strain SQS1, stronger effect = lower value 0.944 | S. cerevisiae deletion strains, locus YNL233W, strain BNI4, stronger effect = lower value 0.994 | S. cerevisiae deletion strains, locus YNL248C, strain rpa49, stronger effect = lower value 0.984 | S. cerevisiae deletion strains, locus YNL250W, strain rad50, stronger effect = lower value 0.939 | S. cerevisiae deletion strains, locus YNL307C, strain MCK1, stronger effect = lower value 0.955 | S. cerevisiae deletion strains, locus YNL322C, strain KRE1 (second series), stronger effect = lower value 0.983 | S. cerevisiae deletion strains, locus YNL322C, strain KRE1, stronger effect = lower value 0.933 and 0.965 | S. cerevisiae deletion strains, locus YNR049C, strain mso1, stronger effect = lower value 0.937 | S. cerevisiae deletion strains, locus YOL006C, strain TOP1, stronger effect = lower value 1.04 | S. cerevisiae deletion strains, locus YOL012C, strain htz1 0.496 | S. cerevisiae deletion strains, locus YOR061W, strain CKA2, stronger effect = lower value 0.898 | S. cerevisiae deletion strains, locus YOR070C, strain gyp1, stronger effect = lower value 0.935 | S. cerevisiae deletion strains, locus YOR080W, strain dia2, stronger effect = lower value 0.927 | S. cerevisiae deletion strains, locus YOR083W, strain WHI5 (second series), stronger effect = lower value 0.968 | S. cerevisiae deletion strains, locus YOR083W, strain WHI5, stronger effect = lower value 0.935 | S. cerevisiae deletion strains, locus YOR106W, strain vam3, stronger effect = lower value 0.964 | S. cerevisiae deletion strains, locus YOR136W, strain idh2, stronger effect = lower value 0.969 | S. cerevisiae deletion strains, locus YOR184W, strain ser1, stronger effect = lower value 0.882 | S. cerevisiae deletion strains, locus YOR231W, strain MKK1, stronger effect = lower value 0.888 | S. cerevisiae deletion strains, locus YOR265W, strain rbl2, stronger effect = lower value 0.93 | S. cerevisiae deletion strains, locus YOR270C, strain vph1, stronger effect = lower value 1.08 | S. cerevisiae deletion strains, locus YOR290C, strain snf2, stronger effect = lower value 0.962 | S. cerevisiae deletion strains, locus YOR316C, strain cot1, stronger effect = lower value 0.926 | S. cerevisiae deletion strains, locus YPL055C, strain LGE1, stronger effect = lower value 1.05 and 1.03 | S. cerevisiae deletion strains, locus YPL078C, strain atp4, stronger effect = lower value 0.927 | S. cerevisiae deletion strains, locus YPL106C, strain sse1, stronger effect = lower value 1.06 | S. cerevisiae deletion strains, locus YPL240C, strain hsp82, stronger effect = lower value 0.931 | S. cerevisiae deletion strains, locus YPL256C, strain CLN2, stronger effect = lower value 0.993 | S. cerevisiae deletion strains, locus YPR141C, strain kar3, stronger effect = lower value 0.954 | S. cerevisiae deletion strains, locus YPR167C, strain met16, stronger effect = lower value 0.929 | S. cerevisiae deletion strains, strain wtn01, stronger effect = lower value 0.915 | S. cerevisiae strains, strain wild type, stronger effect = lower value 0.932
active: S. cerevisiae deletion strains, locus YKR001C, strain vps1, stronger effect = lower value 0.812 | S. cerevisiae deletion strains, locus YKR091W, strain srl3, stronger effect = lower value 0.926 | S. cerevisiae deletion strains, locus YLR039C, strain RIC1, stronger effect = lower value 0.447 | S. cerevisiae deletion strains, locus YLR262C, strain YPT6 (second series), stronger effect = lower value 0.297 | S. cerevisiae deletion strains, locus YLR262C, strain YPT6, stronger effect = lower value 0.406 | S. cerevisiae deletion strains, locus YLR268W, strain sec22, stronger effect = lower value 0.868 | S. cerevisiae deletion strains, locus YML016C, strain PPZ1, stronger effect = lower value 0.887 | S. cerevisiae deletion strains, locus YML032C, strain rad52, stronger effect = lower value 0.883 | S. cerevisiae deletion strains, locus YML124C, strain tub3, stronger effect = lower value 0.916 | S. cerevisiae deletion strains, locus YMR231W, strain pep5, stronger effect = lower value 0.891 | S. cerevisiae deletion strains, locus YNL271C, strain bni1, stronger effect = lower value 0.864 | S. cerevisiae deletion strains, locus YNL298W, strain CLA4, stronger effect = lower value 0.871 | S. cerevisiae deletion strains, locus YNR052C, strain pop2, stronger effect = lower value 0.803 | S. cerevisiae deletion strains, locus YOL147C, strain pex11, stronger effect = lower value 0.926 | S. cerevisiae deletion strains, locus YOR001W, strain rrp6, stronger effect = lower value 0.828 | S. cerevisiae deletion strains, locus YOR069W, strain VPS5, stronger effect = lower value 0.918 | S. cerevisiae deletion strains, locus YOR144C, strain elg1, stronger effect = lower value 0.914 | S. cerevisiae deletion strains, locus YPL051W, strain arl3, stronger effect = lower value 0.903 | S. cerevisiae deletion strains, locus YPR119W, strain clb2, stronger effect = lower value 0.918 | S. cerevisiae deletion strains, locus YPR163C, strain tif3, stronger effect = lower value 0.882
